In PubChem BioAssay (EPA / NIEHS):
Where “and” joins values, the source holds several entries; their conditions need not be identical. Identical values can stand only once. Some structures have more than one record in an assay (separate samples or runs), and their calls can disagree. Calls of active or inactive are those of the source. How the source made its calls: active means hit-call score of the fitted dose curve at least 0.9, where 1 is the maximum; inactive means score below 0.9.

Assays:
[1] = read-out: Interleukin-1 alpha (IL1a), IL1A (gene 3552); test: BSK_KF3CT_IL1a: BioMAP Diversity Plus: KF3CT Assay for Interleukin-1 alpha (IL1a) Biomarker Activity (AID 2283070); conditions: primary human keratinocytes with fibroblasts; actives raise or lower the signal
How it was run: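 Human keratinocyte plus foreskin fibroblast primary co-culture, sampled 24 h after chemical dosing. IL-1a measured by ELISA; responses fitted bidirectionally against DMSO baseline (negative control), so gain or loss of signal both count.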

[2] = read-out: TIMP metallopeptidase inhibitor 2 (TIMP2), TIMP2 (gene 7077); test: BSK_KF3CT_TIMP2: BioMAP Diversity Plus: KF3CT Assay for TIMP metallopeptidase inhibitor 2 (TIMP2) Biomarker Activity (AID 2283071); conditions: primary human keratinocytes with fibroblasts; actives raise or lower the signal
How it was run: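 Cells: human keratinocytes co-cultured with foreskin fibroblasts. Treat with chemical, 24 h. Measure TIMP-2 by ELISA; fit curves bidirectionally vs DMSO baseline.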

[3] = read-out: Transforming growth factor beta 1 (TGFb1), TGFB1 (gene 7040); test: BSK_KF3CT_TGFb1: BioMAP Diversity Plus: KF3CT Assay for Transforming growth factor beta 1 (TGFb1) Biomarker Activity (AID 2283072); conditions: primary human keratinocytes with fibroblasts; actives raise or lower the signal
How it was run: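 Primary human skin cells (keratinocytes, foreskin fibroblasts) were co-cultured, exposed to test chemical and sampled at 24 h. TGF-b1 levels were measured by ELISA and fitted bidirectionally relative to DMSO.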

[4] = read-out: C-C motif chemokine 2 (Homo sapiens) (UniProt P13500); test: BSK_KF3CT_MCP1: BioMAP Diversity Plus: KF3CT Assay for Monocyte Chemoattractant Protein 1 (MCP1/CCL2) Biomarker Activity (AID 2283073); conditions: primary human keratinocytes with fibroblasts; actives raise or lower the signal
How it was run: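 ELISA read-out of MCP-1, 24 h post-dose, in primary human skin keratinocytes co-cultured with fibroblasts. Parallel SRB staining monitors cytotoxicity; changes fitted both directions relative to DMSO.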

[5] = read-out: Matrix Metallopeptidase 9 (MMP9), MMP9 (gene 4318); test: BSK_KF3CT_MMP9: BioMAP Diversity Plus: KF3CT Assay for Matrix Metallopeptidase 9 (MMP9) Biomarker Activity (AID 2283074); conditions: primary human keratinocytes with fibroblasts; actives raise or lower the signal;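 on AC50: MMP9 protein level quantified by ELISA in the co-culture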
How it was run: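 Keratinocyte plus foreskin fibroblast human primary skin co-culture was dosed with chemical and MMP-9 was quantified by ELISA 24 h later. Bidirectional curve fitting used DMSO as negative control and activity baseline.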

[6] = read-out: urokinase plasminogen activator (uPA), PLAU (gene 5328); test: BSK_KF3CT_uPA: BioMAP Diversity Plus: KF3CT Assay for urokinase plasminogen activator (uPA) Biomarker Activity (AID 2283075); conditions: primary human keratinocytes with fibroblasts; actives raise or lower the signal
How it was run: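 Human keratinocyte plus foreskin fibroblast primary co-culture exposed to chemical for 24 h. uPA levels were quantified by ELISA, and activity was fitted bidirectionally against a DMSO negative-control baseline.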

CD40, CD40 (gene 958) = test: BSK_LPS_CD40: BioMAP Diversity Plus: LPS Assay for CD40 Biomarker Activity (AID 2283076); conditions: primary human HUVEC with PBMC; actives raise or lower the signal
How it was run: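 In the LPS system of human endothelial cells with peripheral blood mononuclear cells, CD40 levels were read by ELISA 24 h post-treatment. Signal changes in either direction were fitted against the DMSO baseline, with parallel SRB protein staining.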

[7] = read-out: E-selectin (Homo sapiens) (UniProt P16581); test: BSK_LPS_Eselectin: BioMAP Diversity Plus: LPS Assay for Eselectin Biomarker Activity (AID 2283077); conditions: primary human HUVEC with PBMC; actives raise or lower the signal
How it was run: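 E-selectin ELISA on LPS-stimulated endothelial cell/PBMC co-cultures, read 24 h post-treatment; gains and losses fitted against DMSO. Parallel SRB staining (0.1% SRB after 10% TCA fixation, 560 nm) flags overt cytotoxicity.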

[8] = read-out: Interleukin-8 (IL8), CXCL8 (gene 3576); test: BSK_LPS_IL8: BioMAP Diversity Plus: LPS Assay for Interleukin-8 (IL8) Biomarker Activity (AID 2283078); conditions: primary human HUVEC with PBMC; actives raise or lower the signal
How it was run: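 ELISA read-out of IL-8 after 24 h chemical treatment of LPS-activated endothelial/PBMC human primary co-cultures. Changes either up or down relative to DMSO; overt cytotoxicity checked by sulforhodamine B staining in parallel wells.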

[9] = BSK_LPS_SRB: Viability Assessment in the BioMAP Diversity Plus: LPS Assay (AID 2283079); conditions: primary human HUVEC with PBMC;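 further: total protein by sulforhodamine B absorbance as a cytotoxicity measure; measured one day after compound addition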
How it was run: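 SRB viability endpoint: cells fixed with 10% TCA, stained with 0.1% SRB, read at 560 nm, 24 h post-dose. HUVEC/PBMC co-culture; signal change in either direction scored relative to DMSO.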

Measured: AC50

E-selectin (Homo sapiens), sequence (P16581 whole entry, looked up): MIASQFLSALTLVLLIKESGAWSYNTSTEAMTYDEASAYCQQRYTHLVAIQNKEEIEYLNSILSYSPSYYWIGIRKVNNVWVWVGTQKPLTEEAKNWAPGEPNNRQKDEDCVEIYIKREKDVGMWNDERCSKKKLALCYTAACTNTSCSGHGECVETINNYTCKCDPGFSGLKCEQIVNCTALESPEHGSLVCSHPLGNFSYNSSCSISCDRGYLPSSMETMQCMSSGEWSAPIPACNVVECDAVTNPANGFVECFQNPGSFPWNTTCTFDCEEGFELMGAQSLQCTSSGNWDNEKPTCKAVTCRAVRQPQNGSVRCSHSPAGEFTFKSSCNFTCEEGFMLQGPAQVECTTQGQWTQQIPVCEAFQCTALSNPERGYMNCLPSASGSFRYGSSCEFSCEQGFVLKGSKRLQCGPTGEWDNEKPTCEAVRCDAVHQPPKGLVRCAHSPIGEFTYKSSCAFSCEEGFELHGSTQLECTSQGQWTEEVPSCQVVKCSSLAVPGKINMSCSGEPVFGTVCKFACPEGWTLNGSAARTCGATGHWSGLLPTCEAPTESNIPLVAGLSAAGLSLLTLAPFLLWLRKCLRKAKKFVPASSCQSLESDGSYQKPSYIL

C[C@H]1[C@H](c2ccc(Cl)cc2)SC(=O)N1C(=O)NC1CCCCC1
active: [5] 9.22 µM | [9] 10.9 µM
inactive: [1] | [2] | [3] | [4] | [6] | CD40, CD40 (gene 958) | [7] | [8]

CC1(C)C(C=C(Cl)Cl)C1C(=O)OC(C#N)c1ccc(F)c(Oc2ccccc2)c1 (configuration not stated)
inactive: [1] | [2] | [3] | [4] | [5] | [6] | CD40, CD40 (gene 958) | [7]
active: [8] 20 µM | [9] 6.63 µM

CNC(=O)CSP(=S)(OC)OC
inactive: [1] | [2] | [3] | [4] | [5] | [6] | CD40, CD40 (gene 958) | [7] | [8] | [9]

Oc1cc(Cl)ccc1Oc1ccc(Cl)cc1Cl
active: [1] 29.8 µM [middle of 4 runs] | [2] 30 µM and 29.7 µM and 20 µM | [3] 18.5 µM [middle of 4 runs] | [4] 36.6 µM [middle of 4 runs] | [5] 15.2 µM [middle of 4 runs] | [6] 31 µM [middle of 4 runs] | CD40, CD40 (gene 958) 12.3 µM and 9.21 µM and 12.1 µM | [7] 15.6 µM [middle of 4 runs] | [8] 27.6 µM [middle of 4 runs] | [9] 17.1 µM and 19.7 µM and 18.7 µM

CC(C)(C)C(O)C(Oc1ccc(Cl)cc1)n1cncn1 (configuration not stated)
inactive: [1] | [2] | [3] | [4] | [5] | [6] | CD40, CD40 (gene 958) | [7] | [8] | [9]

O=S(=O)(O)C(F)(F)C(F)(F)C(F)(F)C(F)(F)C(F)(F)C(F)(F)C(F)(F)C(F)(F)F
inactive: [1] | [2] | [3] | [4] | [5] | [6] | CD40, CD40 (gene 958) | [7] | [8] | [9]
active: [1] 28.1 µM and 16.4 µM | [2] 33.9 µM and 35.3 µM | [3] 30.1 µM and 31.6 µM and 31.3 µM | [4] 16.8 µM | [6] 35.6 µM and 30.4 µM | [8] 9.09 µM and 1.92 µM and 7.33 µM

O=C(O)CCCOc1ccc(Cl)cc1Cl
inactive: [1] | [2] | [3] | [4] | [5] | [6] | CD40, CD40 (gene 958) | [8] | [9]

Cc1cc(C)nc(NC(=O)NS(=O)(=O)c2ccccc2C(=O)OC2COC2)n1
inactive: [1] | [2] | [3] | [4] | [5] | [6] | CD40, CD40 (gene 958) | [8] | [9]

COC(=O)c1ccccc1CS(=O)(=O)NC(=O)Nc1nc(OC)cc(OC)n1
inactive: [1] | [2] | [3] | [4] | [5] | [6] | CD40, CD40 (gene 958) | [8] | [9]

COP(=O)(OC)OC=C(Cl)Cl
active: CD40, CD40 (gene 958) 27.3 µM
inactive: [1] | [2] | [3] | [4] | [5] | [6] | [8] | [9]

COc1nn(CSP(=S)(OC)OC)c(=O)s1
inactive: [1] | [2] | [3] | [4] | [5] | [6] | CD40, CD40 (gene 958) | [8] | [9]
active: [7] 4.79 µM

CC(C)(C)C(O)/C(=C\c1ccc(Cl)cc1Cl)n1cncn1 (configuration not stated)
active: [2] 33.2 µM | [4] 34.3 µM | [5] 28.5 µM | [6] 32.2 µM | CD40, CD40 (gene 958) 18.4 µM | [7] 21.9 µM | [8] 32.4 µM | [9] 31 µM
inactive: [1] | [3]
